According to PubChem BioAssay (NCI):
About 83,000 compounds went through this panel and 20% of them were active in at least one assay; those are over-represented in the sample as a whole.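 A percent growth of 40 corresponds to 60% growth inhibition; 0 means no net growth; -100 means all cells died. Active threshold: below 10.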 Values without a mark were called inactive. Calls of active or inactive are those of the source.

The compounds below were run on HOP-62 NSCLC (assay: NCI-60 one-dose screen, 48 h (100 = growth as untreated, 0 = no growth, -100 = all killed)). Conditions: 10 µM unless noted.
Experimental: Growth inhibition of the HOP-62 human Non-Small Cell Lung tumor cell line is measured as a screen for anti-cancer activity. Cells are grown in 96 well plates and exposed to the test compound for 48 hours. Compounds are tested at a single concentration, which is 10^-5 M for most compounds. The reported endpoint is percent growth (GI% or GIPRCNT), where numbers from 0 - 100% represent growth inhibition, and numbers from -100% - 0 represent cell death. For example, a value of 40 represents 60% growth inhibition. A value of 0 means no net growth occurred over the course of the experiment. A value of -40 indicates 40% of cells at the beginning of the experiment died by the end of the experiment. A value of -100 means all cells are dead at the end of the experiment.
NCI-60 Human Tumor Cell Lines Screen was performed using the standard one-dose NCI protocol, which is described in more detail at https://dtp.cancer.gov/discovery_development/nci-60/default.htm.
Compounds with GIPRCNT values below 10 were considered active. Activity score was based on GIPRCNT using the following formula: […]
Score is 0 for GIPRCNT values of 100 or above, 50 for GIPRCNT values of 0, and 100 for GIPRCNT values of -100.

SMILES	growth
c1ccc(-c2nnc(Nc3nnc(-c4ccccc4)s3)s2)cc1	101%
COc1ccc(Nc2ccnc(NCCCNc3ccnc4cc(Cl)ccc34)n2)cc1	46.9%
CCN1CCN(c2cc(-c3cn[nH]c3-c3cc(C)cc(OC)c3)nc(-c3cccnc3)n2)CC1	101%
C/C(=N/N=C(N)N)c1ccc(Cl)cc1	98.8%
CC(C)[C@H]1CC[C@H]2[C@@H](CC[C@H]3[C@](C)(CN)CCC[C@]23C)C1	56.3%
Cc1c(N(C)CS(=O)(=O)O)c(=O)n(-c2ccccc2)n1C	92.7%
CO[C@H]1/C=C/O[C@@]2(C)Oc3c(C)c(O)c4c(O)c(c(/C=N/N5CCN(C)CC5)c(O)c4c3C2=O)NC(=O)/C(C)=C\C=C\C(C)[C@H](O)[C@@H](C)[C@@H](O)[C@@H](C)[C@@H](OC(C)=O)[C@@H]1C (stereo not given in full)	99.4%
ClC1=C(Cl)C(Cl)=C(Cl)C1=Cc1ccc(Cl)cc1	47.4%
CCN(CC)CCOc1ccc(C2=C(c3ccccc3)CCc3cc(OC)ccc32)cc1	-74.9% (active)
O=C(C(=O)N1CCCCC1)c1ccc(OC2OC(CO)C(O)C(O)C2O)cc1 (stereo not given)	104%
CC1=NN(c2ccccc2Cl)C(=O)/C1=C\c1cn(S(=O)(=O)c2ccc(C)cc2)c2ccccc12	62.3%
CN1C(=O)C(=Cc2cn(Cc3ccccc3)c3ccc(Br)cc23)C(=O)N(C)C1=O	85.8%
Cc1ccc(NC(=O)COC(=O)c2ccc(S(=O)(=O)N3CCCCCC3)cc2)cc1	96.4%
CCCCC1Nc2nc(SC)n(C)c(=O)c2CN(Cc2ccccc2)C1=O (stereo not given)	97.9%
Nc1nc(Cl)c2[nH]cnc2n1	95.2%
CN(C)c1ccc(/C=C(\C#N)c2nc3ccccc3c(=O)[nH]2)cc1	105%
O=Nc1ccc(O)c(=O)cc1	88.1%
O=C(Cn1ccnc1)NC(c1ccccc1)c1ccccc1	96%
C=C1CC[C@@H]2[C@](C)(COC(C)=O)[C@H](OC(C)=O)CC[C@@]2(C)[C@@H]1CC(Nc1ccc(S(=O)(=O)Nc2cc(C)on2)cc1)C1=CCOC1=O (stereo not given in full)	60.2%
CC(CCC(=O)O)(NC(=O)c1ccc([N+](=O)[O-])cc1)C(=O)O (stereo not given)	92.8%

SMILES	growth
O=C(/C(=C/c1cccc([N+](=O)[O-])c1)c1ccccc1)c1ccccc1	91.2%
O=C(CSCC(=O)N/N=C/c1ccccc1O)N/N=C\c1ccccc1O	25.3%
COc1ccc(/C=C2\COc3ccc(O)c(O)c3C2=O)cc1OC	11.6%
Clc1ncn[nH]1	98.6%
O=C(Nc1ccc(Cl)cc1)c1cc2c(cc1O)[nH]c1ccccc12	-2.15% (active)
O=C1OCCCCCCCCCC#Cc2ccccc21	99.7%
CN(C(=O)c1ccccc1)N(C)C(=O)c1ccccc1	94.7%
Cc1cc2c(cc1C)Nc1sc(NC(=O)CN3CCN(C)CC3)nc1C(=O)N2	94.5%
Cc1ccc2c(c1)C(=O)/C(=C/c1ncc([N+](=O)[O-])n1C)O2	61.2%
CN(CC(=O)N(Cc1ccc(C2CCCCC2)cc1)c1ccc(C(=O)O)cc1)S(=O)(=O)c1c(F)c(F)c(F)c(F)c1F	60.6%
CCS(=O)(=O)OCCCl	108%
CC(=O)c1ccc2c3c(n(C)c2c1)CCCC3	101%
c1ccc(-c2nn[nH]n2)c(-c2ccc(CN3CCN(c4nsc5ccccc45)CC3)cc2)c1	110%
C=C(C)[C@H]1CC/C(C)=C/CC[C@]2(C)O[C@H]2CC/C(C=O)=C\C1O (stereo not given in full)	105%
Nc1ncc(-c2cnn(C3CCNCC3)c2)cc1-c1nc2cc(Cl)ccc2o1	-98.1% (active)
c1cncc(CNc2ccccc2-c2nnc(Nc3ccc4c(c3)OCO4)o2)c1	27.2%
CCN1C[C@@H](C)n2c(c(O)c3c(=O)n(Cc4ccc(F)c(Cl)c4)nc(C(=O)NC)c32)C1=O	26%
CCC(CC)NCCCCCNc1cc(OC)cc2cccnc12	84.6%
Fc1ccc([C@@H]2CCNC[C@H]2COc2ccc3c(c2)OCO3)cc1	79%
Cc1ccccc1-c1cc(Cc2ccccc2O)c(=O)[nH]n1	108%
